Source: PubChem BioAssay
Calls of active or inactive are those of the source.

What was measured:
[1] = test system: PRMT1 (protein arginine N-methyltransferase 1); assay: small molecules binding arginine methyltransferase PRMT1 – biochemical, small-molecule microarray, 635 nm fluorescence, primary screen (AID 1088); conditions: higher = more signal;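 further: binding of Prmt1 protein to compounds spotted on small-molecule microarray slides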
[2] = growth effects on S. cerevisiae YJM789 – YJM789 clinical isolate, OD600, 24 h, basal, primary screen (AID 1089); conditions: higher = more signal, called active from +8 up or from −8 down;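 further: growth of clinical yeast isolate S. cerevisiae YJM 789 seeded 1000 cells per well; test concentration not given here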
[3] = S. pombe growth modifiers, basal conditions – strain 972, OD600, 24 h, no modulator, primary screen (AID 1090);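 further: basal condition with compound alone and no growth modifier present; test concentration not given here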; conditions: S. pombe 972 growth, higher = more signal, called active from +8 up or from −8 down
[4] = budding yeast growth modifiers under rapamycin – strain BY4716, OD600, 96 h, primary screen (AID 1091); further: test concentration not given here; conditions: S. cerevisiae BY4716 + rapamycin, higher = more signal, called active from +8 up or from −8 down
[5] = target: Torsin-1A-interacting protein 2 (Homo sapiens) (UniProt Q8NFQ8); assay: small molecules binding lysate-expressed LULL1 – cell lysate, human LULL1 lysate, 635/667 nm fluorescence, primary screen (AID 1092); conditions: small-molecule microarray, hLULL1 lysate binding, 635 nm fluorescence; higher = more signal;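 further: probe is lysate of COS7 cells overexpressing human LULL1; score merges per-feature 667 nm fluorescence with signal-to-noise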
[6] = optical density change of DRC41 E. coli – strain DRC41, OD650, 24 h, E. coli filamentation project, primary screen (AID 1093);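 further: MC1000 strain lacking acrAB efflux and sulA so SOS filamentation is blocked; test concentration not given here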; conditions: E. coli DRC41 growth, higher = more signal, called active from +8 up or from −8 down
[7] = probe aLefty2 binding to arrayed compounds – biochemical, biotinylated probe, 635/667 nm fluorescence, primary screen (AID 1094); conditions: small-molecule microarray, higher = more signal;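 further: score merges spot fluorescence near 667 nm with spot signal-to-noise ratio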
[8] = test system: Noggin (protein binding on small-molecule microarray); assay: small molecules binding Noggin protein – biochemical, 635/667 nm fluorescence, primary screen (AID 1095); conditions: 635 nm fluorescence, higher = more signal;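 further: score merges 667 nm feature fluorescence with signal to noise over triplicate slides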
[9] = target: Neurogenic locus notch homolog protein 3 (Homo sapiens) (UniProt Q9UM47); assay: small molecules binding NOTCH3 protein – biochemical, 635/667 nm fluorescence, primary screen (AID 1096); conditions: small-molecule microarray, 635 nm fluorescence, higher = more signal
[10] = probe aEGFR binding to arrayed compounds – biochemical, biotinylated probe, 635/667 nm fluorescence, primary screen (AID 1097); conditions: small-molecule microarray, higher = more signal;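 further: probe is a biotinylated anti-EGFR antibody binding compounds printed on slides; score combines fluorescence near 667 nm and signal to noise of each spot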
[11] = test system: Plasmodium falciparum Sir2 (PF13_0152, Sir2A); assay: Plasmodium falciparum Sir2A binding compounds – biochemical, small-molecule microarray, 635 nm fluorescence, primary screen (AID 1098); conditions: fluorescence 635 nm, higher = more signal;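 further: score merges spot fluorescence intensity with its signal-to-noise ratio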
[12] = probe aDKK1 binding to arrayed compounds – biochemical, biotinylated probe, 635/667 nm fluorescence, primary screen (AID 1099); conditions: small-molecule microarray, higher = more signal;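 further: score merges 667nm spot fluorescence with signal to noise across triplicate slides; reference of the scale not given here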
[13] = probe aCHRDL2 binding to arrayed compounds – biochemical, biotinylated probe, 635/667 nm fluorescence, primary screen (AID 1100); conditions: small-molecule microarray, higher = more signal
[14] = change in splice reporter luminescence, either direction, cell-based, HEK293, spliceosome inhibition project, primary screen (AID 1101); conditions: HEK293 splicing luciferase reporter, 24 h, higher = more signal, called active from +8 up or from −8 down;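 further: HEK293 cells carrying a splicing-competent luciferase reporter gene; test concentration not given here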
[15] = target: Fibroblast growth factor 10 (Homo sapiens) (UniProt O15520); assay: compounds binding fibroblast growth factor 10 – biochemical, small-molecule microarray, 635 nm fluorescence, primary screen (AID 1102); conditions: FGF10 binding, fluorescence 635 nm, higher = more signal
[16] = test system: glycogen synthase kinase-3 (GSK3A per assay name; protocol says GSK3B); assay: compounds binding glycogen synthase kinase-3 – biochemical, small-molecule microarray, 635 nm fluorescence, GSK3A, primary screen (AID 1103); conditions: fluorescence 635 nm, higher = more signal; further: the record names both GSK3A and GSK3B
[17] = target: Epidermal growth factor receptor (Homo sapiens) (UniProt P00533); assay: compounds binding epidermal growth factor receptor – biochemical, small-molecule microarray, 635 nm fluorescence, primary screen (AID 1104); conditions: EGFR binding, higher = more signal;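 further: score merges 667 nm emission intensity with spot signal to noise over triplicate slides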
[18] = target: Follistatin-related protein 3 (Homo sapiens) (UniProt O95633); assay: compounds binding follistatin-related protein 3 – biochemical, small-molecule microarray, 635 nm fluorescence, primary screen (AID 1105); conditions: FSTL3 binding, higher = more signal;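 further: score merges emission near 667 nm and signal to noise per printed spot across three slides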
[19] = target: Dickkopf-related protein 1 (Homo sapiens) (UniProt O94907); assay: small molecules binding DKK1 protein – biochemical, small-molecule microarray, 635 nm fluorescence scan, primary screen (AID 1106); conditions: higher = more signal;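 further: score merges emission near 667 nm with signal to noise over three replicate slides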
[20] = test system: Inhibin beta A chain (activin A); assay: small molecules binding activin A – biochemical, small-molecule microarray, 635 nm fluorescence scan, primary screen (AID 1107); conditions: INHBA, higher = more signal;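 further: mouse activin A protein probed at 4.33 µg/mL on printed slides; score merges bound-protein fluorescence near 667 nm with spot signal-to-noise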

Sequence of Torsin-1A-interacting protein 2 (Homo sapiens) (Q8NFQ8 whole entry, looked up): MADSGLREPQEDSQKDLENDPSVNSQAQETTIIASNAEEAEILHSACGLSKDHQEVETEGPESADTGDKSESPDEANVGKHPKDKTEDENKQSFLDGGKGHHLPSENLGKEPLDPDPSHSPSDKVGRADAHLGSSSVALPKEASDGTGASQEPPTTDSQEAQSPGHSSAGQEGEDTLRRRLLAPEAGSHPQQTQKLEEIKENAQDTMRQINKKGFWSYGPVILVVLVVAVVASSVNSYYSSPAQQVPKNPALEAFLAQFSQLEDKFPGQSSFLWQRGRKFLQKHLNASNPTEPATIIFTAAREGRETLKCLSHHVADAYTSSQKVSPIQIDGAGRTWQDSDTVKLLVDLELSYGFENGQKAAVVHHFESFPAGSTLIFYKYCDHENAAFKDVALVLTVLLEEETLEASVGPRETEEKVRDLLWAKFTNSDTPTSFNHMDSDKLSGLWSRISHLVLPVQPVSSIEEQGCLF
Sequence of Dickkopf-related protein 1 (Homo sapiens) (O94907 whole entry, looked up): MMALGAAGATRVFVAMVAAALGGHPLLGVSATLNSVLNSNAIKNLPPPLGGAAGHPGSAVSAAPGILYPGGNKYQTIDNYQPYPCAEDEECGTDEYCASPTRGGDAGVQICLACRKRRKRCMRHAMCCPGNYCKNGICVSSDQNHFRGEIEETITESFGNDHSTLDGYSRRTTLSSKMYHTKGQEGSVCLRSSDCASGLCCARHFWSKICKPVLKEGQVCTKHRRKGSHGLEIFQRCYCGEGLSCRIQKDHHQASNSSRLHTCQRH
Sequence of Follistatin-related protein 3 (Homo sapiens) (O95633 whole entry, looked up): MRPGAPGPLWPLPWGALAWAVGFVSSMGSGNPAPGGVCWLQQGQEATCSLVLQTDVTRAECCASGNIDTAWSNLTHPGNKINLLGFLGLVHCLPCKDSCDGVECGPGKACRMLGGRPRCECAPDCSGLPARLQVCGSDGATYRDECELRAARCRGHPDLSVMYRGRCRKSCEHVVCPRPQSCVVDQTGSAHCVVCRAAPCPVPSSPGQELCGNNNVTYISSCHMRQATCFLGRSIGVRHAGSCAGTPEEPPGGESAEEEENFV
Sequence of Neurogenic locus notch homolog protein 3 (Homo sapiens) (Q9UM47 whole entry, looked up): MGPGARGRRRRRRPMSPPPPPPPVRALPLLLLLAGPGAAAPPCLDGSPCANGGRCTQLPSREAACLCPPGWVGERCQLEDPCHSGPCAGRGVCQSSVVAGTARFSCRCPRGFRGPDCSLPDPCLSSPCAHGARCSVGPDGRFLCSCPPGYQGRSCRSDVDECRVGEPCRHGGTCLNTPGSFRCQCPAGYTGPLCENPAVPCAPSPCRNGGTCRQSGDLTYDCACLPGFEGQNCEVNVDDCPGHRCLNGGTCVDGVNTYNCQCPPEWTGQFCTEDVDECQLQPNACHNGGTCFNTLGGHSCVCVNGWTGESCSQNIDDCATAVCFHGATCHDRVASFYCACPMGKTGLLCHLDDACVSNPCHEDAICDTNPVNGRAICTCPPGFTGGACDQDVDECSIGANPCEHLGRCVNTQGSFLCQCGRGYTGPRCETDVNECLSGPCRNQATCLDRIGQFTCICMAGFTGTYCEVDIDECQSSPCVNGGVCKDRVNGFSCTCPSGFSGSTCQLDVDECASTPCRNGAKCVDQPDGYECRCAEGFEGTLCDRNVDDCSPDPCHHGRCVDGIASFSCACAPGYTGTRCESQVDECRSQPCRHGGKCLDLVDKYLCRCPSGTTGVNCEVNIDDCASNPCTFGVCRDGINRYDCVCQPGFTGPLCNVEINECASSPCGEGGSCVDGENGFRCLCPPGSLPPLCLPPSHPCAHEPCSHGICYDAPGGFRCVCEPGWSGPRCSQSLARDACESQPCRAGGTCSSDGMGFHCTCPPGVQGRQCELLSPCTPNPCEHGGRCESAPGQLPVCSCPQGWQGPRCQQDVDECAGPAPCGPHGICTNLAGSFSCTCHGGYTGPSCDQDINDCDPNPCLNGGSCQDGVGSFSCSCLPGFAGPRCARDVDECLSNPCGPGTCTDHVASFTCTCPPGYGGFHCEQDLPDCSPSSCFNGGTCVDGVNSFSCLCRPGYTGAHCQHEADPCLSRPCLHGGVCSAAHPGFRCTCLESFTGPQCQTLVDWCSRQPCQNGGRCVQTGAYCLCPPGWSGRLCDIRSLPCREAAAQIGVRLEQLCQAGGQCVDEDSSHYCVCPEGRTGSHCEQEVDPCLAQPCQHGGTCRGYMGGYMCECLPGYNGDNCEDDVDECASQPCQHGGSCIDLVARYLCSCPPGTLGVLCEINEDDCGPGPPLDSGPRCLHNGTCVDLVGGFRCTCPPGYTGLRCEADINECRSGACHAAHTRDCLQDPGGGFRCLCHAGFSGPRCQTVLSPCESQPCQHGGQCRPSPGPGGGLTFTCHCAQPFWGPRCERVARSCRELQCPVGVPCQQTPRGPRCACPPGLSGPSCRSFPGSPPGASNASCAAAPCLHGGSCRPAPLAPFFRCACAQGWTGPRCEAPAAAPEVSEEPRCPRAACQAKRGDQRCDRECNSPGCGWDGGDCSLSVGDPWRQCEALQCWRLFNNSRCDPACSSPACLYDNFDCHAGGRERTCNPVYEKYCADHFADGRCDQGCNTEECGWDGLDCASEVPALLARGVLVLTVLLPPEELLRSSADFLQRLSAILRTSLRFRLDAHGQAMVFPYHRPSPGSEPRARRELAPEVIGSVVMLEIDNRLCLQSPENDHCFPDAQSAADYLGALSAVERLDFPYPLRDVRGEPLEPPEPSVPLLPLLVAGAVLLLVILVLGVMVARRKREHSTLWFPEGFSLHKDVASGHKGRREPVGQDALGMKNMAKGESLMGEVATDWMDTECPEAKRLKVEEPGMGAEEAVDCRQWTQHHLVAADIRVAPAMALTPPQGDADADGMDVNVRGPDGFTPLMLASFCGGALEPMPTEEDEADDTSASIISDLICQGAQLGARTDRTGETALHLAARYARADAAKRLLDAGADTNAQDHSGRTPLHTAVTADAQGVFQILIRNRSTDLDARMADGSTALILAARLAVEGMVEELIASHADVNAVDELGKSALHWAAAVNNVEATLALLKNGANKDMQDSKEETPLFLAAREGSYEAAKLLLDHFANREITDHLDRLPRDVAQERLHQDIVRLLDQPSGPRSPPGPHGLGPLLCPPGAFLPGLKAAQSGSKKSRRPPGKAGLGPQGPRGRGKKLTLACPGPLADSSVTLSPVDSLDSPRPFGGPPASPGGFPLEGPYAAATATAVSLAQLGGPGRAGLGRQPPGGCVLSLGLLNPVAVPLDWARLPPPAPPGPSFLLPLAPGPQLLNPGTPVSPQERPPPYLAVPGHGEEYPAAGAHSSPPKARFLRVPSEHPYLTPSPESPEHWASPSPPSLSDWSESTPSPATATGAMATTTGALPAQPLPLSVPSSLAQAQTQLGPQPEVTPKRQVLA
Sequence of Epidermal growth factor receptor (Homo sapiens) (P00533 whole entry, looked up): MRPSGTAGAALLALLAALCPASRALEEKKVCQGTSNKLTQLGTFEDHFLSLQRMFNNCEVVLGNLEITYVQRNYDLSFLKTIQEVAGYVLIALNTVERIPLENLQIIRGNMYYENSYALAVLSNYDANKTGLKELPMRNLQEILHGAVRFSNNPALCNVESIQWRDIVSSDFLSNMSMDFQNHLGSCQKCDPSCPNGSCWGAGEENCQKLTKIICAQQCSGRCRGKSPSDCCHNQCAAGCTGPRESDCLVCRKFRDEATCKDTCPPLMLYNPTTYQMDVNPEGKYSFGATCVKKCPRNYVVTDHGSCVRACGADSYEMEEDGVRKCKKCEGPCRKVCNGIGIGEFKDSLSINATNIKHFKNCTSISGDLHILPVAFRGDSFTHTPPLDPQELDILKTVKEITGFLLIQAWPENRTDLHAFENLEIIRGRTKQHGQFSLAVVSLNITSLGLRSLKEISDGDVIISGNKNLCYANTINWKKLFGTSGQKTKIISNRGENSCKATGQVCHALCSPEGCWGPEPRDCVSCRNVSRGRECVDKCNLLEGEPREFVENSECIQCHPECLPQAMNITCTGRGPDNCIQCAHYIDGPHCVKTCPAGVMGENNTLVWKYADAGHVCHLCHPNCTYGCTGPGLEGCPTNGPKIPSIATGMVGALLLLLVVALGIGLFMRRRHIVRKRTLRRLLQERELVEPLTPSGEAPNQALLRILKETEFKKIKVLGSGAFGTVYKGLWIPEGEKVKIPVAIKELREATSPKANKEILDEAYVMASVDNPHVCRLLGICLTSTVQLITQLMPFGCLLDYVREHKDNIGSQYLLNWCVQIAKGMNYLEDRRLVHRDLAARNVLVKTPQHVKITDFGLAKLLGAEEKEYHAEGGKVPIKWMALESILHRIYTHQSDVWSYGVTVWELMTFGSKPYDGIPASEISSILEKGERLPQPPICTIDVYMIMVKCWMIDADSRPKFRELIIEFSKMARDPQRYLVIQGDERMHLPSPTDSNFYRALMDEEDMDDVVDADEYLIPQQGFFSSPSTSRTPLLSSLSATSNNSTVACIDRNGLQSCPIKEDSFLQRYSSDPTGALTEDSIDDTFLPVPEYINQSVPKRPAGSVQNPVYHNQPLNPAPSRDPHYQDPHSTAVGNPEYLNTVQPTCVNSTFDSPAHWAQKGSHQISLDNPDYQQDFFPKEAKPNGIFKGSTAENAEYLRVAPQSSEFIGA
Sequence of Fibroblast growth factor 10 (Homo sapiens) (O15520 whole entry, looked up): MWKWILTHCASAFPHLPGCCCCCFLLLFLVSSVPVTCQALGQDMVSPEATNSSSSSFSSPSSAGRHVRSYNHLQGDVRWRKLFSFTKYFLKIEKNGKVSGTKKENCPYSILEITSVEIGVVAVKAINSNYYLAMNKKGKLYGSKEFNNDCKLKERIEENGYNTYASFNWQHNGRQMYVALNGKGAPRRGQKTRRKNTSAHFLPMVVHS

Compound	composite z-score [1]	z-score [2]	z-score [3]	z-score [4]	composite z-score [5]	z-score [6]	composite z-score [7]	composite z-score [8]	composite z-score [9]	composite z-score [10]	composite z-score [11]	composite z-score [12]	composite z-score [13]	z-score [14]	composite z-score [15]	composite z-score [16]	composite z-score [17]	composite z-score [18]	composite z-score [19]	composite z-score [20]
CN(C)C(=O)[C@@]1(Cc2ccccc2CN=[N+]=[N-])COC(c2ccc(OCCCO)cc2)=N1	0.688	-0.352 (inactive)	-7.06 (inactive)	31.3 (active)	2.65	2.21 (inactive)	0.0781	-0.543	0.132	-0.152	0.508	0.42	1.01	-0.51 (inactive)	-0.0391	-0.958	-0.916	-0.522	-1.19	0.744
CC(C)C[C@@H]1NC(=O)[C@@]23C(=O)N[C@@H](Cc4ccccc4)C2[C@H](C)[C@@]2(C)O[C@H]2C3/C=C/C/C=C\CNC(=O)CNC1=O (stereo not given in full)	0.514	-0.135 (inactive)	-1.1 (inactive)	-0.159 (inactive)	2.23	-0.52 (inactive)	0.0207	0.609	0.53	-0.0812	1.19	-0.268	-0.51	0.103 (inactive)	0.452	0.202	0.127	0.768	0.268	1.4
C=CCC(OC(C)=O)[C@@H]1[C@@H](N(Cc2cccc3ccccc23)C(=O)Cc2ccc(OC)cc2)c2cc(OCCCO)ccc2N1C(=O)c1ccc2ccccc2c1 (stereo not given in full)	1.14	-1.12 (inactive)	0.098 (inactive)	-1.35 (inactive)	1.06	1.1 (inactive)	-0.0042	0.115	0.373	-0.0967	0.0596	0.0644	0.256	-1.68 (inactive)	0.045	-0.344	0.0359	0.627	0.234	1.35
O=C1[C@H]2C=C(I)[C@H](C[C@@H]2c2ccccc2)[C@@]12CO2	0.298	-3.2 (inactive)	-19.3 (active)	-2.84 (inactive)	-0.0459	-0.924 (inactive)	-0.238	0.355	-0.183	-0.139	-0.506	-0.322	-0.197	0.523 (inactive)	0.0211	-0.326	0.384	-0.461	0.485	1.15
[N-]=[N+]=Nc1ccccc1[C@H]1OC(c2ccc(OCCCO)cc2)=N[C@@]1(Cc1ccccc1)C(=O)NCC(O)CO (stereo not given in full)	1.02	-0.858 (inactive)	-1.13 (inactive)	0.617 (inactive)	3.52	0.824 (inactive)	0.109	0.0821	0.206	-0.0226	0.315	0.78	0.981	-0.562 (inactive)	-0.0795	0.0637	-0.942	-0.283	-0.535	0.647
C[C@@H]1ON(c2ccccc2)[C@H](c2ccccc2)[C@H]1C(=O)O	0.461	-0.452 (inactive)	0.252 (inactive)	-0.408 (inactive)	-0.0551	-0.108 (inactive)	-0.196	0.175	0.102	0.203	-0.344	-0.158	-0.269	0.221 (inactive)	0.777	0.362	-0.436	-0.213	0.796	-0.367
C[N+](C)(C)CCCC[C@@H]1NC(=O)[C@H]2C[C@@H](C(=O)NCCCCCNC(=O)CS)[C@@H](c3cccc(OCCO)c3)N2C1=O	-0.248	-0.802 (inactive)	-0.693 (inactive)	-0.451 (inactive)	1.36	0.469 (inactive)	-0.152	0.378	-0.36	-0.127	1.57	0.242	0.47	1.12 (inactive)	-0.166	0.272	0.412	-0.664	0.0501	0.761
O=C(NCc1ccc(F)cc1)[C@H]1C[C@H]2C(=O)N3CCC[C@H]3C(=O)N2[C@H]1c1ccc(O)cc1	0.0679	-1.04 (inactive)	-1.47 (inactive)	0.164 (inactive)	-0.296	2.41 (inactive)	-0.0963	-0.139	-0.484	-0.169	0.605	-0.294	-0.292	-1.62 (inactive)	-0.0335	-0.73	0.192	-0.423	0.889	-0.964
COC(=O)[C@@]1(Cc2ccc(F)cc2)[C@H]2c3cc(C(=O)N4CCCC4)n(CCc4ccccn4)c3C[C@H]2CN1C(=O)c1ccccc1	-0.63	-0.0526 (inactive)	0.804 (inactive)	0.414 (inactive)	2.89	-0.223 (inactive)	0.181	-0.701	0.572	-0.164	0.785	0.507	1.02	-1.31 (inactive)	0.577	-0.73	-0.559	-0.575	-0.554	0.987
C=C(C)[C@@H]1CC=C(C(O)C2C=CC3C(=O)N(c4ccccc4)C(=O)C3N2Nc2ccc([N+](=O)[O-])cc2)CC1 (stereo not given in full)	1.55	-0.0158 (inactive)	0.348 (inactive)	3.6 (inactive)	3.57	-1.96 (inactive)	-0.0357	0.939	1.05	-0.0435	-0.0606	0.32	0.822	-0.682 (inactive)	1.27	1.31	0.613	1.44	-0.103	0.883
